Where “and” joins values, the source holds several entries; their conditions need not be identical. Equal entries are not always repeated. The panel holds about 79,000 compounds, 15% with a hit somewhere; the sample as a whole holds those more often. The source holds several records for some structures; these can differ, active in one and inactive in another. Calls of active or inactive are those of the source. No stated cut-off is given here; in the data, active means growth inhibition above about 70%; inactive means the rest.

Assay [1] can be described thus: NCI Yeast Anticancer Drug Screen. Data for the rad50 strain (AID 155).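 Further: 0% = growth of vehicle-only cultures of the same strain.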 The settings on record: S. cerevisiae rad50 strain growth inhibition, stronger effect = higher value. In a few lines:
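Genetically altered yeast (DNA repair pathway); compound treatment; growth inhibition vs vehicle ctrl.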

The nature of assay [2]: NCI Yeast Anticancer Drug Screen. Data for the mec2-1 strain (AID 157). The settings on record: S. cerevisiae mec2-1 strain, stronger effect = higher value. Put shortly:
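Test agents were screened against the mec2-1 yeast strain, with defined DNA repair or cell cycle alteration. Growth was scored as inhibition against vehicle-only controls.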

The nature of assay [3]: NCI Yeast Anticancer Drug Screen. Data for the sgs1 mgt1 strain (AID 161).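 Further: 0% = growth of cultures given vehicle only.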 The settings on record: S. cerevisiae sgs1 mgt1 strain, stronger effect = higher value. Put shortly: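 Mutant yeast exposed to compound; growth scored against vehicle-only wells.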
Assay [4] is described as follows: NCI Yeast Anticancer Drug Screen. Data for the cln2 rad14 strain (AID 165).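 Further: 0% = growth equal to vehicle treated cultures.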 The settings on record: S. cerevisiae cln2 rad14 strain, stronger effect = higher value. Put shortly:
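Growth of compound-exposed yeast (cln2 rad14 genotype) measured and expressed as inhibition relative to vehicle.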

The nature of assay [5]: NCI Yeast Anticancer Drug Screen. Data for the bub3 strain (AID 167). The settings on record: S. cerevisiae bub3 mutant strain, stronger effect = higher value. Put shortly: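 Yeast carrying a defined mutation is treated with each compound, and growth is compared with that of vehicle-exposed cells to give inhibition.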
Assay [6] is described as follows: NCI Yeast Anticancer Drug Screen. Data for the mlh1 rad18 strain (AID 175). The settings on record: S. cerevisiae mlh1 rad18 strain growth inhibition, stronger effect = higher value. In a few lines: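 In this whole-cell yeast screen, a strain with altered DNA damage repair is challenged with compound, and its growth is measured against matched vehicle-treated controls.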

Where [7] appears, read: at 5.0 µM (retest, dose inferred, filed as 0.5).
Where [8] appears, read: at 50.0 µM (retest, dose inferred, filed as 5.0).

Turning to `NC(Cc1c[nH]c2ccccc12)P(=O)(O)O` (configuration not stated), the growth inhibition in assay [1] (setting [7]) is -1% (inactive); in assay [1] (setting [8]), 37% (inactive); in assay [1] (at 50.0 µM), 38.1% (inactive); in assay [2] (setting [7]) it was 0% (inactive); in assay [2] (setting [8]) it was 87% (active); in assay [2] (at 50.0 µM), 13.4% (inactive). Also, the growth inhibition in assay [3] (setting [7]) is 3% (inactive); in assay [3] (setting [8]), 29% (inactive); in assay [3] (at 50.0 µM) it was -7.75% (inactive); in assay [4] (setting [7]), 1% (inactive); in assay [4] (setting [8]), 96% (active); in assay [4] (at 50.0 µM), 22.9% (inactive). Moreover, the growth inhibition was -9% (inactive) in assay [5] (setting [7]); 98% (active) in assay [5] (setting [8]); -0.8% (inactive) in assay [5] (at 50.0 µM); -9% (inactive) in assay [6] (setting [7]); 47% (inactive) in assay [6] (setting [8]); 26% (inactive) in assay [6] (at 50.0 µM).
Consider `CC(O)C(=O)O.CC(O)C(=O)O.[Ni]` (configuration not stated), for which the growth inhibition is -1% (inactive) in assay [1] (setting [7]); 7% (inactive) in assay [1] (setting [8]); 4.2% (inactive) in assay [1] (at 50.0 µM); 5% (inactive) in assay [2] (setting [7]); 3% (inactive) in assay [2] (setting [8]); 19.1% (inactive) in assay [2] (at 50.0 µM). Further, the growth inhibition in assay [3] (setting [7]) is -1% (inactive); in assay [3] (setting [8]) it was 4% (inactive); in assay [3] (at 50.0 µM), 0.95% (inactive); in assay [4] (setting [7]) it was -5% (inactive); in assay [4] (setting [8]), -2% (inactive); in assay [4] (at 50.0 µM), 74% (active). The growth inhibition in assay [5] (setting [7]) was 1% (inactive); in assay [5] (setting [8]), 0% (inactive); in assay [5] (at 50.0 µM), 18.1% (inactive); in assay [6] (setting [7]) it was -2% (inactive); in assay [6] (setting [8]) it was 12% (inactive); in assay [6] (at 50.0 µM), 19.4% (inactive).
On to `CC(C)NCC(O)c1ccc(O)c(O)c1.[Pt].c1ccc([PH+](c2ccccc2)c2ccccc2)cc1.c1ccc([PH+](c2ccccc2)c2ccccc2)cc1`, for which the growth inhibition is -7% (inactive) in assay [1] (setting [7]); 99% (active) in assay [1] (setting [8]); 98.7% (active) in assay [1] (at 50.0 µM); -6% (inactive) in assay [2] (setting [7]); 98% (active) in assay [2] (setting [8]); 98.8% (active) in assay [2] (at 50.0 µM). The growth inhibition was -8% (inactive) in assay [3] (setting [7]); 99% (active) in assay [3] (setting [8]); 99% (active) in assay [3] (at 50.0 µM); 11% (inactive) in assay [4] (setting [7]); 86% (active) in assay [4] (setting [8]); 97.8% (active) in assay [4] (at 50.0 µM). Moreover, the growth inhibition in assay [5] (setting [7]) is -26% (inactive); in assay [5] (setting [8]) it was 98% (active); in assay [5] (at 50.0 µM) it was 98.8% (active); in assay [6] (setting [7]), 9% (inactive); in assay [6] (setting [8]), 99% (active); in assay [6] (at 50.0 µM), 98.8% (active).
On to `Oc1cccc2cccnc12` (tested in a mixture with another compound), for which the growth inhibition in assay [1] (setting [7]) was -6% (inactive); in assay [1] (setting [8]), 2% (inactive); in assay [1] (at 50.0 µM), 73.5% (active); in assay [2] (setting [7]) it was -5% (inactive); in assay [2] (setting [8]), -6% (inactive); in assay [2] (at 50.0 µM), 83.8% (active). The growth inhibition was -4% (inactive) in assay [3] (setting [7]); 2% (inactive) in assay [3] (setting [8]); 64% (inactive) in assay [3] (at 50.0 µM); -6% (inactive) in assay [4] (setting [7]); -10% (inactive) in assay [4] (setting [8]); -20.8% (inactive) in assay [4] (at 50.0 µM). Moreover, the growth inhibition in assay [5] (setting [7]) was -5% (inactive); in assay [5] (setting [8]), -4% (inactive); in assay [5] (at 50.0 µM), 89.8% (active); in assay [6] (setting [7]) it was 0% (inactive); in assay [6] (setting [8]), -15% (inactive); in assay [6] (at 50.0 µM), 85.5% (active).
`CN1C(=O)CC[C@@]2(C)C1=CC[C@H]1[C@@H]3CC[C@H](O)[C@@]3(C)CC[C@@H]12`: the growth inhibition in assay [1] (setting [7]) was 7% (inactive); in assay [1] (setting [8]), 64% (inactive); in assay [1] (at 50.0 µM), -9.15% (inactive); in assay [2] (setting [7]), 0% (inactive); in assay [2] (setting [8]) it was 43% (inactive); in assay [2] (at 50.0 µM), 14.9% (inactive). The growth inhibition is 12% (inactive) in assay [3] (setting [7]); 79% (active) in assay [3] (setting [8]); 55% (inactive) in assay [3] (at 50.0 µM); 13% (inactive) in assay [4] (setting [7]); 40% (inactive) in assay [4] (setting [8]); -3.4% (inactive) in assay [4] (at 50.0 µM). Besides, the growth inhibition was 3% (inactive) in assay [5] (setting [7]); 63% (inactive) in assay [5] (setting [8]); 62.1% (inactive) in assay [5] (at 50.0 µM); 6% (inactive) in assay [6] (setting [7]); 52% (inactive) in assay [6] (setting [8]); 15.1% (inactive) in assay [6] (at 50.0 µM).
Turning to `CN1CC(C(=O)NC2(C)OC3(O)C4CCCN4C(=O)C(Cc4ccccc4)N3C2=O)C=C2c3cccc4[nH]cc(c34)CC21` (configuration not stated), the growth inhibition in assay [1] (setting [7]) was 26% (inactive) and -4% (inactive); in assay [1] (setting [8]), 35% (inactive) and 23% (inactive); in assay [1] (at 50.0 µM), 8.55% (inactive) and 49.2% (inactive); in assay [2] (setting [7]), 6% (inactive) and -1% (inactive); in assay [2] (setting [8]) it was 14% (inactive) and 29% (inactive); in assay [2] (at 50.0 µM) it was 6.75% (inactive) and 70.6% (active). For the same compound, the growth inhibition was 4% (inactive) and -2% (inactive) in assay [3] (setting [7]); 12% (inactive) and 50% (inactive) in assay [3] (setting [8]); -9.3% (inactive) and 61.7% (inactive) in assay [3] (at 50.0 µM); -15% (inactive) and 1% (inactive) in assay [4] (setting [7]); 22% (inactive) and 15% (inactive) in assay [4] (setting [8]); -11.6% (inactive) and 40.9% (inactive) in assay [4] (at 50.0 µM). The growth inhibition in assay [5] (setting [7]) was -24% (inactive) and 2% (inactive); in assay [5] (setting [8]), 4% (inactive) and 30% (inactive); in assay [5] (at 50.0 µM), 8.25% (inactive) and 57% (inactive); in assay [6] (setting [7]), 2% (inactive) and -3% (inactive); in assay [6] (setting [8]) it was 33% (inactive) and 65% (inactive); in assay [6] (at 50.0 µM), 51.1% (inactive) and 73% (active).
With `c1ccc(C(C(=Nc2ccc(Cc3ccc(N=C(C(c4ccccc4)c4ccccc4)N4CC4)cc3)cc2)N2CC2)c2ccccc2)cc1`, the growth inhibition was 5% (inactive) in assay [1] (setting [7]); 86% (active) in assay [1] (setting [8]); 85.6% (active) in assay [1] (at 50.0 µM); 42% (inactive) in assay [2] (setting [7]); 59% (inactive) in assay [2] (setting [8]); 92.5% (active) in assay [2] (at 50.0 µM). Also, the growth inhibition in assay [3] (setting [7]) was 5% (inactive); in assay [3] (setting [8]) it was 70% (active); in assay [3] (at 50.0 µM) it was 94.1% (active); in assay [4] (setting [7]), 8% (inactive); in assay [4] (setting [8]) it was 62% (inactive); in assay [4] (at 50.0 µM) it was 77.2% (active). The growth inhibition in assay [5] (setting [7]) is 5% (inactive); in assay [5] (setting [8]) it was 87% (active); in assay [5] (at 50.0 µM), 85.8% (active); in assay [6] (setting [7]), 11% (inactive); in assay [6] (setting [8]) it was 71% (active); in assay [6] (at 50.0 µM), 91.7% (active).
`CC1CN1C1=C(F)C(=O)C(N2CC2C)=C(F)C1=O` (configuration not stated): the growth inhibition was 98% (active) in assay [1] (setting [7]); 99% (active) in assay [1] (setting [8]); 90.8% (active) in assay [1] (at 50.0 µM); 100% (active) in assay [2] (setting [7]); 99% (active) in assay [2] (setting [8]); 94% (active) in assay [2] (at 50.0 µM). Besides, the growth inhibition in assay [3] (setting [7]) is 99% (active); in assay [3] (setting [8]), 99% (active); in assay [3] (at 50.0 µM), 91% (active); in assay [4] (setting [7]), 99% (active); in assay [4] (setting [8]) it was 99% (active); in assay [4] (at 50.0 µM) it was 91% (active). Moreover, the growth inhibition was 99% (active) in assay [5] (setting [7]); 99% (active) in assay [5] (setting [8]); 92.5% (active) in assay [5] (at 50.0 µM); 99% (active) in assay [6] (setting [7]); 99% (active) in assay [6] (setting [8]); 91.5% (active) in assay [6] (at 50.0 µM).
`Nc1nc(N)c(-c2ccc(Cl)c(Cl)c2)c(CCc2ccc(CNC(=O)c3cc(S(=O)(=O)F)ccc3Cl)cc2)n1`: the growth inhibition is -4% (inactive) in assay [1] (setting [7]); 49% (inactive) in assay [1] (setting [8]); 50.5% (inactive) in assay [1] (at 50.0 µM); -4% (inactive) in assay [2] (setting [7]); 54% (inactive) in assay [2] (setting [8]); 96% (active) in assay [2] (at 50.0 µM). Besides, the growth inhibition was -3% (inactive) in assay [3] (setting [7]); 50% (inactive) in assay [3] (setting [8]); 66.8% (inactive) in assay [3] (at 50.0 µM); -7% (inactive) in assay [4] (setting [7]); 47% (inactive) in assay [4] (setting [8]); 12.5% (inactive) in assay [4] (at 50.0 µM). The growth inhibition in assay [5] (setting [7]) is -2% (inactive); in assay [5] (setting [8]), 45% (inactive); in assay [5] (at 50.0 µM) it was 74.7% (active); in assay [6] (setting [7]) it was -3% (inactive); in assay [6] (setting [8]), 53% (inactive); in assay [6] (at 50.0 µM), 94.5% (active).

(Values after PubChem BioAssay (NCI).)
